Unmarked numbers belong to inactive results. The source made the active and inactive calls.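 How the source made its calls: active means inhibition reaching about 16% in any single replicate (limit read from the data); inactive means the rest.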
Target: Hexokinase HKDC1 (Homo sapiens) (UniProt Q2TB90)
Experiment: HKDC1 hexokinase inhibitors, confirmation, biochemical, single concentration (AID 504710)
Conditions: recombinant HKDC1, G6PDH/diaphorase/resazurin fluorescence; at 20 µM; hits give high values

Chain of Hexokinase HKDC1 (Homo sapiens) (Q2TB90 whole entry, looked up): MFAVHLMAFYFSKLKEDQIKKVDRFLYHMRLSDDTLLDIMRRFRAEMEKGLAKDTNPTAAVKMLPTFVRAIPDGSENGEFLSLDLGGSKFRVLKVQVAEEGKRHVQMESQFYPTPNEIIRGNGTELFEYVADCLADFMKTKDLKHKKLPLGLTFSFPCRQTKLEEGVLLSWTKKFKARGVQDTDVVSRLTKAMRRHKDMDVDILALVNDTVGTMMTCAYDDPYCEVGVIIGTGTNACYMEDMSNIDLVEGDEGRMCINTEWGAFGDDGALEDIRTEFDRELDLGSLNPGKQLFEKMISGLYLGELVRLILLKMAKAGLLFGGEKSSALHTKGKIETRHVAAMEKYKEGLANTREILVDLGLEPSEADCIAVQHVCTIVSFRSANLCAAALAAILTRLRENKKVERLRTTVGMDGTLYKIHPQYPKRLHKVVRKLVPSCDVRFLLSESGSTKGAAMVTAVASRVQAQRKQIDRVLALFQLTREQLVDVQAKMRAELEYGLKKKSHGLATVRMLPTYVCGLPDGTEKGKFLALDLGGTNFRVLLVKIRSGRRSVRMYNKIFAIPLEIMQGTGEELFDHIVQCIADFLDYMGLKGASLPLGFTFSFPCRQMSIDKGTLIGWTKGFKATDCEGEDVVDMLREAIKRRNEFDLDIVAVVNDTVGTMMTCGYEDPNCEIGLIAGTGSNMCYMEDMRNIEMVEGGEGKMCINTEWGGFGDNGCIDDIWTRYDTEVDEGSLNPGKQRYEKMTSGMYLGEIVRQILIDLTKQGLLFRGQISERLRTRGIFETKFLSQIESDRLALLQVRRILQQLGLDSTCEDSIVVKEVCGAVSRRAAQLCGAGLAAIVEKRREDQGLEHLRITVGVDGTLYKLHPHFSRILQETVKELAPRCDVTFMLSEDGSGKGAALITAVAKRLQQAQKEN

Row | Structure (SMILES) | inhibition
1 | Cc1nc2c3cc(F)ccc3n(Cc3ccccc3)c2s1 | -61.3%
2 | Cc1cc(Oc2ccc(C(C)(C)C)cc2)nc(N2CCOCC2)n1 | -37%
3 | COc1ccc(CN2C(=O)c3cccnc3C2O)cc1 (stereo unspecified) | 35.8% (active)
4 | O=C1C=C(N2CCOCC2)c2ccccc2C1=O | 79.4% (active)
5 | CCc1nc2sc3c(=O)[nH]cnc3c2c2c1CSC(C)(C)C2 | 30.5% (active)
6 | COc1ccc2[nH]c3c4c(ccc3c2c1)C(=O)C=CC4=O | 32.9% (active)
7 | CCCCC[C@H](O)/C=C/[C@@H]1[C@@H](C/C=C\CCCC(=O)OC)[C@@H](O)C[C@H]1O | 61% (active)
8 | Cc1ccccc1N=C1NN=C(c2ccccc2F)CS1 | -40.3%
9 | NC1=C(Cl)C(=O)c2ccc(S(N)(=O)=O)cc2C1=O | -42.9%
10 | Cc1ccc(N=Cc2cc(Cc3ccccc3Cl)cc([N+](=O)[O-])c2O)c(O)c1 | 30.2% (active)
11 | Cc1[nH]n(-c2ccccc2)c(=O)c1/C=N/Nc1nncc(-c2ccccc2)n1 | -60.6%
12 | CC(C)(C)c1nnc(N/N=C/c2cc(Br)ccc2O)n(N)c1=O | -48.8%
13 | CCC(C)C(N)C1=NC(C(=O)N[C@@H](CC(C)C)C(=O)N[C@H](CCC(=O)[O-])C(=O)N[C@H](C(=O)N[C@H]2CCCCNC(=O)[C@H](CC(N)=O)NC(=O)[C@@H](CC(=O)[O-])NC(=O)[C@H](Cc3cnc[nH]3)NC(=O)[C@@H](Cc3ccccc3)NC(=O)[C@H]([C@@H](C)CC)NC(=O)[C@@H](CCCN)NC2=O)[C@@H](C)CC)CS1.[Zn+2] (stereo partly specified) | 74.9% (active)
14 | Oc1ccc(O)c(Cc2nc3ccccc3[nH]2)c1 | 56% (active)
15 | CCCCC(=O)NC(c1ccc(N(CC)CC)cc1)c1ccc2cccnc2c1O (stereo unspecified) | -59.3%
16 | CC(NC(=O)c1sc2cc([N+](=O)[O-])ccc2c1Cl)C(C)(C)C (stereo unspecified) | -39.3%

Row | Structure (SMILES) | inhibition
17 | CCc1ccc(S(=O)(=O)/N=C2\C=C(Nc3cccc(C(=O)O)c3)C(=O)c3ccccc32)cc1 | 64.8% (active)
18 | CCOC(=O)c1c(C)[nH]c(C2=NNC(=Nc3ccc(OCC)cc3)SC2)c1C | -122%
19 | CCN(CC)c1ccc2c(c1)oc(=O)c1c(Cl)cc(=O)oc12 | 47.7% (active)
20 | Cc1ccc(C)c(-n2c3nc(=O)[nH]c(=O)c-3cc3cc([N+](=O)[O-])ccc32)c1 | 39.2% (active)
21 | O=C1C(Cl)=C(NCc2cccnc2)C(=O)c2ccccc21 | -45.1%
22 | Cc1ccc(C)c(S(=O)(=O)Nc2cc(SCC(=O)O)c(O)c3ccccc23)c1 | 55.2% (active)
23 | CC(=O)/C(=N\Nc1ccc(Cl)cc1Cl)Sc1cccc2cccnc12 | -44.8%
24 | Cc1nc2c(c(=O)c3ccccc3n2C)c(=O)n1-c1ccc(F)cc1 | 52.9% (active)
25 | COC(=O)Cn1c2ccc(F)cc2c2nc(C)sc21 | -90.4%
26 | COc1ccc(NC(=O)CSc2ccc(-c3ccco3)nn2)cc1OC | 44% (active)
27 | O=C(c1ccccc1)c1n[nH]c(-c2ccccc2)cc1=O | 16.3% (active)
28 | Cc1cc(C)n2cc(CSc3nnc(-c4ccccc4)c(-c4ccccc4)n3)nc2n1 | 38.5% (active)
29 | O=C1C=C(N2CCCCC2)c2ccccc2C1=O | 86.1% (active)
30 | CC(=O)NC1C(=O)N(CCN2CCOCC2)c2ccc(C)cc21 (stereo unspecified) | 69.7% (active)
31 | CN1c2ccc(C=O)c3c(C=O)ccc(c23)N(C)C1(C)C | 61.2% (active)
